A number with no mark means an inactive call. The source made the active and inactive calls. Unless noted, no rule for the calls is given here.

The test system of one assay is Neuropilin-2 / VEGF-C interaction (human). Nature of the assay: inhibitors of NRP2–VEGF-C binding, biochemical, microplate binding format, z-score (AID 743281). The note with it: microplate NRP2/VEGF-C binding assay; stronger effect = lower value.
Take `CC[C@]1(O)CC[C@H]2[C@@H]3CCC4=CCCC[C@@H]4[C@H]3CCC21C` (some centres undefined): the call was inactive.
Still for that read-out and setting: with `CC12CC[C@H]3[C@@H](CC=C4C[C@@H](O)CCC43C)[C@@H]1CCC2=O` (some centres undefined) the entry was “inactive”.
Turning to `CC12C/C(=C/O)C(=O)C[C@@H]1CC[C@@H]1[C@@H]2CCC2(C)[C@H]1CC[C@]2(C)O` (some centres undefined), the compound was classed as inactive.
On to `CC12CC[C@H]3[C@@H](CCC4=CC(=O)CC[C@@H]43)[C@@H]1CC[C@@H]2O` (some centres undefined), for which the call was inactive.
On to `CC12Cc3cn[nH]c3C[C@@H]1CC[C@@H]1[C@@H]2CCC2(C)[C@H]1CC[C@]2(C)O` (some centres undefined), for which the result was inactive.
As for `C=C1C[C@@H]2[C@H](CCC3(C)C(=O)CC[C@@H]23)C2(C)C=CC(=O)C=C12` (some centres undefined), the compound was called inactive.
The same measure, in the same setting: with `CC12CC[C@H](O)CC1=CC[C@@H]1[C@@H]2CCC2(C)[C@H]1CC[C@]2(C)O` (some centres undefined) the entry was “inactive”.
For the compound `CN1CC[C@]2(c3cccc(O)c3)Cc3nc4ccccc4cc3C[C@H]2C1`, the z-score is -0.954.
Regarding `Oc1ccc2c3c1O[C@H]1c4[nH]c5ccccc5c4CC4(O)C(C2)N(CC2CC2)CC[C@]314` (some centres undefined), the result was inactive.
`CC12CCC(=O)C[C@@H]1CC[C@@H]1[C@@H]2CCC2(C)[C@H]1CC[C@]2(C)O` (some centres undefined): the outcome was inactive.
The same measure, in the same setting: the entry for `C=C(C)CN1CC[C@]23c4c5ccc(O)c4O[C@H]2c2[nH]c4ccccc4c2CC3(O)C1C5` (some centres undefined) is “inactive”; for `CC12CCC(=O)C=C1CC[C@@H]1[C@@H]2CCC2(C)[C@@H](O)CC[C@@H]12` (some centres undefined) it is “inactive”.
In the case of `CC(C)(O)[C@@H]1[C@H]2OC(=O)[C@@H]1C1(O)C[C@H]3O[C@]34C(=O)O[C@H]2[C@]14C` (some centres undefined) (tested in a mixture with another compound), the compound was classed as inactive.
Consider `CC12CCC(=O)C=C1CC[C@@H]1[C@@H]2CCC2(C)[C@H]1CC[C@]2(C)O` (some centres undefined), for which the compound was classed as inactive.

Test system in the next assay: not listed separately
Put plainly: modulation of C. elegans fzo-1 (AID 1259413).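 Also: fzo-1 mutant C. elegans worms in liquid wells.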 The settings on record: C. elegans fzo-1 modulator screen, mean read-out; stronger effect = higher value.
In the case of `CC[C@]1(O)CC[C@H]2[C@@H]3CCC4=CCCC[C@@H]4[C@H]3CCC21C` (some centres undefined), the mean signal was 230.
Take `CC12CC[C@H]3[C@@H](CC=C4C[C@@H](O)CCC43C)[C@@H]1CCC2=O` (some centres undefined): the mean signal was 245.
In the case of `CC12C/C(=C/O)C(=O)C[C@@H]1CC[C@@H]1[C@@H]2CCC2(C)[C@H]1CC[C@]2(C)O` (some centres undefined), the mean signal is 230.
`CC12CC[C@H]3[C@@H](CCC4=CC(=O)CC[C@@H]43)[C@@H]1CC[C@@H]2O` (some centres undefined): the mean signal was 225.
Regarding `CC12Cc3cn[nH]c3C[C@@H]1CC[C@@H]1[C@@H]2CCC2(C)[C@H]1CC[C@]2(C)O` (some centres undefined), the mean signal was 229.
For `C=C1C[C@@H]2[C@H](CCC3(C)C(=O)CC[C@@H]23)C2(C)C=CC(=O)C=C12` (some centres undefined), the mean signal is 265.
For the compound `CC12CC[C@H](O)CC1=CC[C@@H]1[C@@H]2CCC2(C)[C@H]1CC[C@]2(C)O` (some centres undefined), the mean signal is 278.
Regarding `CN1CC[C@]2(c3cccc(O)c3)Cc3nc4ccccc4cc3C[C@H]2C1`, the mean signal is 226.
Consider `Oc1ccc2c3c1O[C@H]1c4[nH]c5ccccc5c4CC4(O)C(C2)N(CC2CC2)CC[C@]314` (some centres undefined), for which the mean signal was 234.
The same measure, in the same setting: the figure for `CC12CCC(=O)C[C@@H]1CC[C@@H]1[C@@H]2CCC2(C)[C@H]1CC[C@]2(C)O` (some centres undefined) is 277; for `C=C(C)CN1CC[C@]23c4c5ccc(O)c4O[C@H]2c2[nH]c4ccccc4c2CC3(O)C1C5` (some centres undefined) it is 243.
For `CC12CCC(=O)C=C1CC[C@@H]1[C@@H]2CCC2(C)[C@@H](O)CC[C@@H]12` (some centres undefined), the mean signal was 263.
Still for that read-out and setting: the figure for `CC(C)(O)[C@@H]1[C@H]2OC(=O)[C@@H]1C1(O)C[C@H]3O[C@]34C(=O)O[C@H]2[C@]14C` (some centres undefined) (tested in a mixture with another compound) is 237; for `CC12CCC(=O)C=C1CC[C@@H]1[C@@H]2CCC2(C)[C@H]1CC[C@]2(C)O` (some centres undefined) it is 283.

Test system in another assay: not listed separately
Put plainly: differential killing of epithelial or mesenchymal cells, primary screen, imaging, PC-3E GFP, TEM4-18 mCherry, co-culture (AID 1345086;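 active = compounds killing one labelled cell type while sparing the other, by normalised counts and ratio limits, not self-fluorescent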;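 also: normalised mesenchymal count divided by normalised epithelial count so high means epithelial killing; cells exposed to compound for 72 h before imaging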). The note with it: imaging cell counts, at 1 µM, actives lie on both sides.
For `CC[C@H](c1cccc(O)c1)[C@@H](C)CN(C)C`, the red/green cell ratio (normalised) was 0.92.
Same read-out and setting: the figure for `CC(=O)OCC1=C(C(=O)O)N2C(=O)[C@@H](N)C2SC1` (some centres undefined) is 1.18.
On the same count and under the same terms, the figure for `CCSCCC(N)C(=O)O` (centres undefined) is 0.84; for `COc1cc2c(c3oc4cccc(O)c4c(=O)c13)[C@@H]1C=CO[C@@H]1O2` it is 0.95.

The same assay, now with this note: imaging cell counts, at 1 µM, actives lie on both sides, counts scaled to control wells, 1 = unselective.
Take `COc1cc([C@@H]2c3cc4c(cc3[C@H](OC(C)=O)C3COC(=O)[C@H]32)OCO4)cc(OC)c1OC` (some centres undefined): the red/green cell ratio (normalised) was 1.07.
Regarding `CCC(C)C(=O)O[C@@H]1C[C@@]2(C)[C@H](c3ccoc3)OC(=O)CC23OC2(C)O[C@]14C1(C)[C@@H](CC(=O)OC)C5(C)CC1(O)[C@](O)(C5OC(=O)C1(C)OC1C)[C@@H](OC(C)=O)[C@]34O2` (some centres undefined), the red/green cell ratio (normalised) was 1.2.
Regarding `COc1cc(O)c(C(=O)O)c(-c2cc(O)c(O)cc2C)c1`, the red/green cell ratio (normalised) is 1.12.
Turning to `CC[C@H](C)/C=C(C)/C=C/C1=CC2=C(Cl)C(=O)[C@](C)(OC(C)=O)C(=O)C2=CO1`, the red/green cell ratio (normalised) was 1.
As for `CC1NCCc2cc(O)c(O)cc21` (centres undefined), the red/green cell ratio (normalised) is 0.96.
Regarding `CN1CC[C@@]2(C)c3cc(O)ccc3N(C)[C@@H]12`, the red/green cell ratio (normalised) is 1.19.
Take `C/C=C(\C)C(=O)O[C@H]1C[C@@H](OC(C)=O)[C@@]2(C(=O)OC)CO[C@@H]3C2[C@]12CO[C@](O)(C(=O)OC)[C@H]2[C@](C)(C12O[C@@]1(C)[C@H]1C[C@H]2OC2OC=C[C@@]21O)[C@@H]3O` (some centres undefined): the red/green cell ratio (normalised) is 1.21.
In the case of `Cc1ncc(C[n+]2csc(CCO)c2C)c(=O)[nH]1`, the red/green cell ratio (normalised) is 0.81.
On the same count and under the same terms, the figure for `Fc1ccc(C2CCNCC2COc2ccccc2)cc1` (centres undefined) is 0.82; for `COc1cc(=O)oc(/C=C/C=C/C=C/C(C)=C/[C@@]2(C)O[C@@H](C)[C@@](C)(O)[C@@H]2O)c1C` it is 0.98.
In the case of `C[C@@H]1CC[C@H]2[C@@H](C)C(=O)O[C@@H]3O[C@]4(C)CC[C@@H]1[C@]32OO4`, the red/green cell ratio (normalised) was 1.06.
With `Nc1ccc(-c2ccccc2)cc1`, the red/green cell ratio (normalised) is 1.07.
For `COc1cc(O)c2c(=O)oc3cc(O)cc(C)c3c2c1`, the red/green cell ratio (normalised) was 0.9.
As for `CC(C)[C@@H]1CC[C@](O)(CCl)[C@@H]2C(=O)OCC(C(=O)O)=C[C@H]21`, the red/green cell ratio (normalised) is 0.96.
On the same count and under the same terms, the figure for `N#Cc1cc(I)c(O)c(I)c1` is 1.04; for `C[CH2][Hg+].O=C([O-])c1ccccc1[S-].[Na+]` it is 0.36; for `C[C@H]1COc2c(N3CCNCC3)c(F)cc3c(=O)c(C(=O)O)cn1c23` it is 0.98.
With `O=[N+]([O-])c1ccc(CN2CCNCC2)cc1`, the red/green cell ratio (normalised) is 0.74.
Take `CN1C(=O)c2ccccc2NC(=O)[C@@H]1Cc1ccccc1`: the red/green cell ratio (normalised) was 1.03.
In the case of `CCC(C)[C@H]1O[C@]2(C=C[C@@H]1C)C[C@@H]1C[C@@H](C/C=C(\C)[C@@H](OC3C[C@H](OC)C(O[C@H]4C[C@H](OC)[C@@H](O)[C@H](C)O4)[C@H](C)O3)[C@@H](C)/C=C/C=C3\COC4[C@H](O)C(C)=C[C@@H](C(=O)O1)[C@]34O)O2` (some centres undefined), the red/green cell ratio (normalised) was 0.68.
Consider `CCC(C)C(=O)O[C@@H]1C[C@@]2(C)[C@H](c3ccoc3)OC(=O)CC23OC2(C)OC34[C@H](OC(=O)C(C)C)C3(O)[C@@H](OC(=O)C5(C)OC5C)[C@@]5(C)C[C@]3(O)[C@@](C)([C@H]5CC(=O)OC)C14O2` (some centres undefined), for which the red/green cell ratio (normalised) is 1.06.
For the compound `O=C1CC2OCC=C3CN4CC[C@]56c7ccccc7N1C5[C@H]2[C@@H]3CC46` (some centres undefined), the red/green cell ratio (normalised) was 1.12.
